Compound activity (PubChem)
Chronic BCR inh: qHTS Assay to Find Inhibitors of Chronic Active B-Cell Receptor Signaling. Potency, µM (titrated, usually from 46.1 µM), for inactives: at the highest dose activity change, negative = inhibition, usual class: inhibitors. 340,000 compounds, 0.05% hits. ABC-DLBCL IkBa-CBG/CBR reporter, luminescence ratio, 4 h; active means well fitted inhibition curve with a large enough effect in the signal ratio, with a control signal flat, not every such curve was filed as active; inconclusive means small, poorly fitted or top-dose-only effect, or effect the other way, or a change in a side signal; the % refers to the signal ratio;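 further: potency means the concentration at half of the fitted maximal effect; plate controls were basal doxycycline-induced cells for no effect and cells given 10 µM MG132 for full effect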
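Concentration-response series (up to 46 uM) were applied to TMD8 dual-reporter cells for 4 h at 37C with doxycycline. Green/red ratio, after filter-overlap correction, defined %Activity; red signal alone was normalised to basal cells and zero luminescence.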
MCF10A rerep: A quantitative high throughput screen for small molecules that induce DNA re-replication in MCF 10a normal breast cells | MCF 10A DNA re-replication, Hoechst nuclear intensity, 48 h | 350,000 compounds, 2.9% hits | Potency, µM (highest dose often 46.1 µM), for inactives: top-dose activity, positive = re-replication, most hits filed as activators; further: potency means the concentration at half of the fitted maximal effect; % of control where 0% means no effect; nearly all actives have a fitted effect of over 50% in size
SW480 rerep: A quantitative high throughput screen for small molecules that induce DNA re-replication in SW480 colon adenocarcinoma cells; SW480 DNA re-replication, Hoechst DNA content imaging, 48 h; Potency, µM (doses to about 46.1 µM), for inactives: top-dose re-replication activation, actives largely listed as activators; 340,000 compounds, 1.8% hits; further: potency means the concentration at half of the fitted maximal effect; % of control where 0% means no effect; nearly all actives have a fitted effect of over 55% in size
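SW480 cells exposed to compounds for 48 hr at 37 C, 5% CO2, then Hoechst-stained 40 min. Nuclear DNA content imaged by fluorescence scanning (405 nm excitation, 500-530 nm emission); re-replication scored as increased high-intensity nuclei.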
IL-1B inflam inh: qHTS for Inhibitors of Inflammasome Signaling: IL-1-beta AlphaLISA Primary Screen; 360,000 compounds, 4.7% hits; AID 743279, 2014; THP-1 LPS/ATP IL-1B secretion, AlphaLISA, 16 h; stronger effect = lower value; activity change, % at 57.5 µM; in the data active means activity change below about -50%; inconclusive means mostly about -30% to -49%; further: on the % scale 0 is the no-effect control and ±100 the full control effect
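THP-1 cells pretreated 1 hr with compounds (up to 57.5 uM final), then stimulated with LPS (250 ng/mL final) plus ATP (1.25 mM final); secreted IL-1B measured by AlphaLISA after 16 hr, decreased signal indicating inhibition.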
TDP1 cell noCPT: qHTS for Inhibitors of human tyrosyl-DNA phosphodiesterase 1 (TDP1): qHTS in cells in absence of CPT; DT40 Tdp1-/- hTDP1 cells, no CPT, ATP luminescence, 48 h; Potency, µM (titrated, usually from 46.2 µM), inactives show top-dose activity change, negative = growth inhibition, actives largely listed as inhibitors; 420,000 compounds, 15% hits; further: potency means the concentration at half of the fitted maximal effect; on the % scale 0 is the no-effect control and ±100 the full control effect; nearly all actives have a fitted effect of over 55% in size
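Stably hTDP1-transfected Tdp1-null chicken DT40 cells were treated with library compounds minus camptothecin and grown for at least 48 hr at 37 °C, after which cellular ATP was quantified by luminescence.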
TDP1 cell CPT: qHTS for Inhibitors of human tyrosyl-DNA phosphodiesterase 1 (TDP1): qHTS in cells in presence of CPT; chicken DT40 Tdp1-/-;hTDP1 cells + 20 nM CPT, ATP luminescence, 48 h; Potency, µM (top dose mostly 46.2 µM), without a hit: top-dose activity change, negative = growth inhibition, hits mostly inhibitors; 420,000 compounds, 12% hits; AID 686979, 2013; further: potency means the concentration at half of the fitted maximal effect; on the % scale 0 is the no-effect control and ±100 the full control effect; nearly all actives have a fitted effect of over 55% in size
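Cell growth measured by CellTiter-Glo luminescence after a minimum 48 h, 37 C compound exposure with 20 nM CPT in Tdp1-knockout DT40 cells stably expressing hTDP1, seeded 400/well; qHTS titration format.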
Starred values were filed as active, the others as inactive; ? = inconclusive; . = no result given; ! = not confirmed by another sample; [ ] = remark or other dose. In the library only some 19% were active in any assay of this set; here they are far more common. Unless noted, the call rests on the fitted dose curve; in most records, active means well fitted curve in the direction sought with a large enough effect; inconclusive means small, poorly fitted or top-dose-only effect, or another doubt; inactive means no such curve, though single readings can be large; an effect the other way counts as inactive or inconclusive.

SMILES	Chronic BCR inh	MCF10A rerep	SW480 rerep	IL-1B inflam inh	TDP1 cell noCPT	TDP1 cell CPT
Cc1ccc2c(c1)CN(CCNC(=O)c1ccc3nc(C)[nH]c3c1)CC(C)O2 (configuration not stated)	.	.	.	.	-7%	7%[9.04 µM]
Cc1ccc2nc(C(=O)N3CCc4c([nH]c5ccccc45)C3c3ccccn3)cn2c1 (configuration not stated)	11%	3%	2%	-59*	21µM*	?
CC(C)(C)OC(=O)[C@H](Cc1ccccc1)NC(=O)c1nc[nH]c1C(=O)N[C@@H](Cc1ccccc1)C(=O)OC(C)(C)C	14%	2%	-7%	-19	18µM*	15µM*
Cc1ccc(C)c(C(Nc2ccccc2)c2ccc3ccc(C)nc3c2O)c1 (configuration not stated)	.	.	.	81	18µM*	21µM*
O=C(Nc1cc(Cl)ccc1O)c1snnc1-c1ccccc1	?	?	1%	-90*	16µM*	13µM*
Cc1cc(Nc2ccccc2)nc(-c2ccccc2O)n1	?	?	1%	-17	?	16µM*
COC(=O)c1sc(=S)n(-c2ccccc2OC)c1N	1%	0%	-9%	35	-12%	-7%
CSc1nnc(-c2cc3c(s2)-c2ccccc2CC3)o1	-7%	?	0%	-1	?	-4%
COc1cc2c(cc1OC)C(c1cccs1)N(C(=O)c1cccc(S(=O)(=O)N(C)C)c1)CC2 (configuration not stated)	-26%	-4%	-1%	-15	?	23µM*
COc1cc(/C=C/c2c([N+](=O)[O-])c(=O)n(C)c(=O)n2C)cc(OC)c1OC	-8%	3%	0%	-5	?	?
COc1cc(C(=O)OCCCN2CCCN(CCCOC(=O)c3cc(OC)c(OC)c(OC)c3)CC2)cc(OC)c1OC	.	?	?	-22	24µM*	17µM*!
CCc1cccc(C)c1NC(=O)c1cnn(-c2ccc(OC)cc2)c1C1CCN(C(=O)OC(C)(C)C)CC1	.	.	.	.	18µM*	18µM*
CC1CCN(Cc2c(C(=O)N/N=C/c3cc(Cl)ccc3O)nnn2-c2nonc2N)CC1	-14%	-18%	5%	103	5.8µM*	4.6µM*
COCCN(Cc1nnc(-c2cccs2)o1)C(=O)CN1C(=O)NC2(CCCCC2)C1=O	-1%	7%	2%	10	?	0%
CC(C)(C)NC(=O)c1cccc(NC(=O)c2ccc(NC(=O)c3ccco3)cc2)c1	1%	34%	18%	-70*	?	13µM*
C[C@@H]1CN([C@H](C)CO)C(=O)CCCn2nncc2CO[C@H]1CN(C)Cc1ccccc1C(F)(F)F	.	.	.	-9	21µM*	15µM*
Cc1cc(C)c2c(N)c(C(=O)NC3CCCC3)sc2n1	?	17%	-2%	?	-29%	-2%
Cc1noc(C)c1CSc1nc2ccccc2c(=O)n1-c1ccccc1	?	7.3µM*	13µM*	-6	5.8µM*	6.5µM*
Cc1c(OCC(=O)NCCN2CCOCC2)ccc2c(-c3ccccc3)cc(=O)oc12	-3%	3%	-8%	15	?	7%
C=CCNc1nc(-c2cccc(OC)c2O)nc2ccccc12	15%	23µM*	4%	-12	?	?
CCS(=O)(=O)c1ncc(Cl)c(C(=O)Nc2ccc(S(=O)(=O)N(C)c3ccccc3)cc2)n1	?	?	10µM*	-103*	0.65µM*	0.73µM*
O=C(COc1ccc(Cl)cc1)N(Cc1ccccc1)c1nc(-c2ccccc2)cs1	?	11%	2%	8	26µM*	?
O=C(COc1coc(CN2CCc3ccccc3C2)cc1=O)Nc1cccc([N+](=O)[O-])c1	-4%	?	-35%	14	-25%	1%
CC(C)(C)c1ccc(-n2ncc3c2CCCC3NC(=O)CN2CCOC2=O)cc1 (configuration not stated)	-6%	28%	8%	-28	16µM*	18µM*
CCOC(=O)CC(=O)CSc1ncnc2c1nnn2-c1ccc(OC)cc1	-4%	2%	-4%	-10	-9%	2%
SMILES	Chronic BCR inh	MCF10A rerep	SW480 rerep	IL-1B inflam inh	TDP1 cell noCPT	TDP1 cell CPT
COc1ccc(C(CNC(=O)C(C)Sc2ccccc2)N2CCOCC2)cc1 (configuration not stated)	.	?	?	-11	-3%	-11%
CN(Cc1nc(Cc2ccccc2F)no1)CC1(N2CCOCC2)CCCCC1	7%	-1%	-15%	-15	?	-4%
O=C(NCCCN1CCCC1)Nc1ccc(F)cc1	2%	8%	-8%	-3	4%	1%
Cc1cccc(C)c1NC(=O)COc1ccc2c(C)c(Cc3ccccc3)c(=O)oc2c1	5%	13%	-1%	2	12µM*	?
O=C(c1cc(COc2ccc(F)cc2Cl)on1)N1CCC(OCc2cccnc2)CC1	-5%	2%	-2%	12	9.2µM*	16µM*
CC(C)CNC(=O)COC(=O)c1c2c(nc3ccccc13)/C(=C/c1cccs1)CC2	23%	3.3µM*	3.7µM*	4	26µM*	?
CCN1C(C(=O)c2ccccc2)=C(OC(=O)c2ccc(Cl)cc2)c2ccccc2S1(=O)=O	.	.	.	.	23µM*	?
O=C(c1cccs1)N1CCC(c2nc(-c3ccc(S(=O)(=O)N4CCOCC4)cc3)no2)CC1	0%	17%	-5%	-7	18µM*	?
O=C(CC1(O)C(=O)N(Cc2ccccc2)c2ccccc21)c1ccc2c(c1)OCO2 (configuration not stated)	-32%	-1%	1%	13	?	?
CCOC(=O)C1(CCOc2ccccc2)CCN(Cc2cnc(C)[nH]2)CC1	0%	20%	1%	-94*	?	2%
COC(=O)Cc1ccc(NC(=S)NCCC(C)C)cc1	0%	-12%	-185%	9	-7%	-2%
